The source made the active and inactive calls.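 Rule for the calls: active = cell survival after UV exposure 2 SD above solvent-only control wells at 10 µM, confirmed on one or two repeats; inactive = the rest.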

This assay can be described thus: protection of CHO cells from pyrene-fatty acid UV killing, primary screen, phospholipid biosynthesis inhibitor project, ZR-82 cells, Analyticon library, screen 2 (AID 1347383).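 Note: survival reflects blocked phospholipid synthesis cutting uptake of the phototoxic fatty acid; compound and fatty acid exposure 3 h then viability read next day.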 The following applies: ZR-82 CHO cells, CellTiter Blue, at 10 µM; peroxisome-deficient CHO-K1 variant, with DGAT-1, DGAT-2 and ACAT inhibitors unless noted.
Regarding `COc1ccc([C@@]23CC[C@H](O)C[C@@H]2N(C)CC3)cc1OC`, the call was inactive.
To `CC1(C)C=Cc2c(ccc3c4c([nH]c23)C(C)(C)C2CC35CCCN3C(=O)C2(C4)NC5=O)O1` (stereo not drawn) belongs “inactive”.
To `CC1(C)OC1COc1c2occc2cc2ccc(=O)oc12` (stereo not drawn) belongs “inactive”; to `COc1ccc(/C=C/c2cc(O)cc(O)c2)cc1`, “inactive [setting not given]”; to `CC(=O)O[C@H]1C(=O)[C@]2(C)C(O)C[C@H]3OC[C@@]3(OC(C)=O)[C@H]2[C@H](OC(=O)c2ccccc2)[C@]2(O)C[C@H](O)C(C)=C1C2(C)C` (stereo partly drawn), “inactive”.
To `COc1cc2c(cc1OC)[C@@]13CCN4CC5=CCO[C@H]6CC(=O)N2[C@H]1[C@H]6[C@H]5C[C@H]43` belongs “inactive [setting not given]”.
Turning to `CO[C@@H]1[C@@H](O)[C@H](C)O[C@@H](O[C@H]2CC[C@]3(C)C4CC[C@]5(C)[C@H](C6=CC(=O)OC6)CC[C@]5(O)C4CC[C@@H]3C2)[C@H]1OC(C)=O` (stereo partly drawn), the outcome was inactive.
Regarding `COC1CC(O[C@H]2CC[C@]3(C)C4CC[C@]5(C)[C@@H](C6=CC(=O)OC6)CC[C@]5(O)[C@@H]4CC[C@]3(O)C2)OC(C)C1O` (stereo partly drawn), the compound was classed as inactive.
The value for `C/C=C(\C)[C@H](O)[C@H](C)/C=C(C)/C=C/C/C(C)=C/Cc1[nH]c(OC)c(OC)c(=O)c1C` was “inactive”; that for `CO[C@H]1C[C@H](O[C@H]2CC[C@]3(CO)[C@H]4CC[C@]5(C)[C@@H](C6=CC(=O)OC6)CC[C@]5(O)[C@@H]4CC[C@]3(O)C2)O[C@H](C)[C@H]1O` was “inactive”.
To `OCC(O)Cc1ccc2c(c1)OCO2` (stereo not drawn) belongs “inactive [setting not given]”; to `C=CC1C[N+]2([O-])CCC1CC2C(O)c1ccnc2ccc(OC)cc12` (stereo not drawn), “inactive”; to `CCC1CC2CN3CCc4c([nH]c5ccccc45)C(C(=O)OC)(C2)C13` (stereo not drawn), “inactive”.
The value for `CC1=CC2/C=C(\C)CCC(O)C(O)/C=C/C(=O)C23C(=O)NC(CC(C)C)C3C1C` (stereo not drawn) was “inactive”; that for `COc1ccc([C@@]23CC[C@@H](O)C[C@@H]2N(C)CC3)cc1OC` was “inactive”; that for `C=C(C)[C@H]1CCC(C)=C[C@@H]1c1c(O)cc(CCCCC)c(C(=O)O)c1O` was “inactive”.
On to `CCC1CN2CCC3(C(=O)Nc4cccc(O)c43)C2CC1/C(=C/OC)C(=O)OC` (stereo not drawn), for which the outcome was inactive.
With `CC(C)[C@@H](C)/C=C/[C@@H](C)[C@H]1CC[C@@H]2[C@]1(C)CCC1[C@]23C=C[C@]2(C[C@@H](O)CC[C@]12C)OO3` (stereo partly drawn), the compound was classed as inactive.
On to `C[C@]12CC[C@H](O)CC1=CC[C@@H]1C2CC[C@]2(C)[C@@H](C3=CC(=O)OC3)CC[C@]12O` (stereo partly drawn), for which the call was inactive.
To `C=C(C)[C@H]1CCC(C)=C[C@@H]1c1c(O)cc(CCCCC)cc1O` belongs “inactive”; to `CC(C)=CCOc1c2occc2cc2ccc(=O)oc12`, “inactive [setting not given]”.
The value for `C[C@@]1(C(=O)O)CC[C@]2(C)CC[C@]3(C)C4=CC(=O)c5cc(O)c(O)cc5[C@]4(C)CC[C@@]3(C)[C@@H]2C1` was “inactive”; that for `Oc1cc(O)cc(/C=C/c2ccc(O)cc2O)c1` was “inactive”; that for `C[C@@H]1CCC2[C@@H](C)C(=O)OC3O[C@]4(C)CCC1[C@]32OO4` (stereo partly drawn) was “inactive”.
To `CO[C@H]1[C@H](O)[C@H](O[C@H]2CC[C@]3(C=O)C4CC[C@]5(C)[C@H](C6=CC(=O)OC6)CC[C@]5(O)C4CC[C@@H]3C2)O[C@@H](C)[C@@H]1O` (stereo partly drawn) belongs “inactive”; to `CC(C)(C)C1(O)C[C@@H]2OC(=O)C[C@@]23C(=O)O[C@@H]2OC(=O)[C@@H](O)[C@]213` (stereo partly drawn), “inactive”; to `CO[C@@H]1[C@H](O)[C@@H](O[C@@H]2C[C@H]3CC[C@@H]4C(CC[C@]5(C)[C@@H](C6=CC(=O)OC6)CC[C@]45O)[C@@]3(C)[C@H](O)C2)O[C@H](C)[C@@H]1O` (stereo partly drawn), “inactive”.
`C[C@]12CC[C@H](O[C@@H]3O[C@H](CO)[C@@H](O)[C@H](O)[C@H]3O)CC1CC[C@@H]1C2CC[C@]2(C)[C@@H](C3=CC(=O)OC3)CC[C@]12O` (stereo partly drawn): the compound was classed as inactive.

Values taken from PubChem BioAssay AID1347383 (Zoeller Lab, School of Medicine, Boston University, 2020).
